Data on 9 compounds can be found in PubChem BioAssay (NCATS).

Records with an inconclusive call do not appear. Values without a mark were called inactive. Calls come from the whole dose curve; as a rule, active = well fitted inhibition curve with a large enough effect; inconclusive = small, poorly fitted or top-dose-only effect; inactive = flat fitted curve, though single readings scatter. Where a SMILES comes first, the peptide text is derived from it. [ ]: non-standard residue; d: D form. Ala(indol-2-yl) = N[C@@H](Cc1cc2ccccc2[nH]1)C(=O)O; Aib = CC(C)(N)C(=O)O
% is set by controls: 0 for no effect and ±100 for the full control effect.

Chain of Phospholipid hydroperoxide glutathione peroxidase GPX4 (Homo sapiens) (P36969 whole entry, looked up): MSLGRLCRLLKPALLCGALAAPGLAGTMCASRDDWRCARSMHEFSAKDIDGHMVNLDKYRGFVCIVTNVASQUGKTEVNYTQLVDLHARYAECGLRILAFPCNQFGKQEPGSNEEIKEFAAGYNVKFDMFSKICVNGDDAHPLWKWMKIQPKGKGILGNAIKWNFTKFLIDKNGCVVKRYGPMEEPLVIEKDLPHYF

In the assay the target is Phospholipid hydroperoxide glutathione peroxidase GPX4 (Homo sapiens) (UniProt P36969). The experiment in a line: Primary qHTS Assay for Inhibitors of Recombinant Selenoprotein Glutathione Peroxidase 4 (GPX4) (AID 1845192). Note: nearly all actives have a fitted effect of over 65% in size. As to conditions: recombinant GPX4, GR-coupled NADPH fluorescence, 15 min; series mostly up to 50 µM; activity change, negative = inhibition: at the top concentration. A digest of the protocol:
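GR-coupled assay: recombinant GPX4 preincubated 30 min with compound at room temperature; final 200 nM GPX4, 1 mM GSH, 0.5 mM cumene hydroperoxide, 0.5 mM NADPH, 100 nM GR, 0.01% BSA, pH 7.5 Tris. NADPH fluorescence (340/450 nm) read at 0 and 15 min.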
(In general: Quantitative high-throughput screening tests each substance at several concentrations.)
In the case of `COc1cc2c(c(OC)c1OC)-c1ccc(SC)c(=O)cc1[C@@H](NC(C)=O)CC2`, the “activity change, negative = inhibition” value was -9.84%. Consider `CC(C)(NC(=O)[C@@H](N)Cc1ccc(O)cc1)C(=O)N[C@@H](Cc1cc2ccccc2[nH]1)C(=O)N[C@@H](Cc1ccccc1)C(=O)O` (H-Y[Aib][Ala(indol-2-yl)]F-OH), for which the activity change, negative = inhibition is -0.548% [at 9.73 µM]. For `C=C1[C@@H](C)[C@H]2[C@H](Cc3ccccc3)NC(=O)[C@]23[C@H](OC(C)=O)/C=C/[C@](C)(O)C(=O)[C@@H](C)C/C=C/[C@H]3[C@@H]1O`, the “activity change, negative = inhibition” value was 2.69%.

`COc1ccc2c3c([nH]c2c1)C(C=C(C)C)N1C(=O)C2CCCN2C(=O)C1C3` (centres undefined): the “activity change, negative = inhibition” value is -18.4% [at 27.8 µM]. With `C[C@@H]1C[C@@H](O)[C@]2(O)O[C@@H]3C[C@@]4(C=O)C(CC[C@@H]5C4CC[C@]4(C)[C@@](O)(C6=CC(=O)OC6)CC[C@]54O)C[C@H]3OC2O1` (some centres undefined), the “activity change, negative = inhibition” value is 3.6% [at 27.8 µM]. With `CC(=O)OC[C@]12C[C@H](OC(=O)CC(C)C)C(C)=C[C@H]1O[C@@H]1[C@H](O)[C@@H](OC(C)=O)[C@@]2(C)[C@@]12CO2`, the “activity change, negative = inhibition” value was -3.42% [at 27.8 µM]. Turning to `CC[C@H](C)[C@H](NC(=O)[C@H]1CCCCN1C)C(=O)N(COC(=O)CC(C)C)[C@H](C[C@@H](OC(C)=O)c1nc(C(=O)N[C@@H](Cc2ccc(O)cc2)C[C@H](C)C(=O)O)cs1)C(C)C`, the activity change, negative = inhibition was -13.5% [at 1.09 µM].

`CC1=C[C@H]2O[C@@H]3C[C@H]4OC(=O)/C=C/C=C/C(=O)OCC/C(C)=C/C(=O)OC[C@@]2(CC1)[C@]4(C)[C@]31CO1`: the “activity change, negative = inhibition” value was -17.8% [at 27.8 µM]. `COC1CC(O[C@H]2CC[C@]3(C)C4CC[C@]5(C)[C@@H](C6=CC(=O)OC6)[C@@H](OC(C)=O)C[C@]5(O)C4CC[C@@H]3C2)OC(C)C1O[C@@H]1O[C@H](CO)[C@@H](O)[C@H](O)[C@H]1O` (some centres undefined): the “activity change, negative = inhibition” value was -3.34% [at 15.3 µM].
